KinaseGlo FLuc = blocks Kinase-Glo luciferase, a counter-screen artifact; Q27757; Kinase-Glo luciferase, ATP luminescence, 8 min; Potency, µM (series often up to 38.3 µM), inactives show at the top dose activity change, negative = inhibition, usual class: inhibitors; 200,000 compounds, 0.28% hits; further: on the % scale 0 is the no-effect control and ±100 the full control effect; nearly all actives have a fitted effect of over 60% in size
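Compound is pinned into ATP-containing buffer (10 uM ATP, imidazole pH 7.2, 7 mM MgCl2). Kinase-Glo luciferase reagent is then added. Light output is recorded following an 8-min room-temperature incubation.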
SMN2 splice enh = SMN2 splice variant enhancement | HEK293 SMN2-luciferase splicing reporter, luminescence, 30-36 h | Potency, µM (doses to about 46.1 µM), for the others: at the top dose activity change, positive = activation, actives largely listed as activators | 210,000 compounds, 2.8% hits | AID 1458; further: % of control where 0% means no effect; nearly all actives have a fitted effect of over 55% in size
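qHTS luciferase splicing reporter: luminescence rises when SMN2 exon 7 is included in transfected HEK293 cells. Compound exposure lasted 30-36 h at 37C, with 4.5 mM final sodium butyrate as control, followed by a ONE-Glo read.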
ELG1 genotox = induces genotoxicity in HEK293T cells with luciferase-tagged ELG1; HEK293T ELG1-luciferase reporter, luminescence, 16 h; 330,000 compounds, 1.3% hits; AID 504466; Potency, µM (highest dose often 46 µM), for inactives: at the highest dose activity change, positive = activation, usual class: activators; further: % of control where 0% means no effect; nearly all actives have a fitted effect of over 60% in size
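Step 1: seed 2,000 HEK293T ELG1-luciferase cells per well. Step 2: add compound or DMSO, incubate 16 hr at 37 °C. Step 3: ONE-Glo, 30 min at room temperature, read luminescence.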
Rab9 promoter act = activates the Rab9 promoter. Huh7 Rab9 promoter-luciferase reporter, luminescence, 24 h. Potency, µM (highest dose often 9.22 µM), inactives show top-dose activation, negative = inhibition, hits mostly activators. 320,000 compounds, 2.8% hits; further: % of control where 0% means no effect; nearly all actives have a fitted effect of over 60% in size
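Cell-based reporter: Huh7 stable for Rab9 promoter-driven luciferase, plated in reduced-serum medium with 10% FBS at 1500 cells/well, compound-treated 24 h at 37 °C, luminescence read after 10 min reagent.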
FLuc counter = inhibits or activates purified firefly luciferase, miR-21 counter-screen; P08659; purified FLuc, Km substrates, luminescence inhibition; Potency, µM (titrated, usually from 57.5 µM), inactives show at the highest dose activity change, negative = inhibition, usual class: inhibitors; 360,000 compounds, 6.9% hits; AID 588342;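 further: plate controls were vehicle for no effect and reference inhibitor for full effect; nearly all actives have a fitted effect of over 55% in size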
Target sequence (P08659 whole entry, looked up): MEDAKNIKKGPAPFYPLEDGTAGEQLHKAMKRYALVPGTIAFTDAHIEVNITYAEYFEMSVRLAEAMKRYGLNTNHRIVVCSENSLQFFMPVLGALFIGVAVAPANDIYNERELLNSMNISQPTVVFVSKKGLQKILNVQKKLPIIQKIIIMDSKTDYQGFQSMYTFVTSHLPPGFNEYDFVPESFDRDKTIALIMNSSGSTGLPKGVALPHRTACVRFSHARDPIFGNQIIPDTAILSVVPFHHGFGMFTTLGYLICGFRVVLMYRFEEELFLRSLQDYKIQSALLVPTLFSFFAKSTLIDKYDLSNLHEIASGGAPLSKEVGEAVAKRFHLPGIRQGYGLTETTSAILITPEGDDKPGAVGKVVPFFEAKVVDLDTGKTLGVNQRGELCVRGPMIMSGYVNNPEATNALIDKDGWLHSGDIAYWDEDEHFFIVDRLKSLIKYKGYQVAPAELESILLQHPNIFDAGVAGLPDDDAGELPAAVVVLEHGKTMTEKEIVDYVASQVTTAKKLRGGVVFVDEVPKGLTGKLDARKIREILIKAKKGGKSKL
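Purified P. pyralis luciferase, 10 nM final, with Km-level 10 uM D-luciferin and 10 uM ATP in 50 mM Tris acetate pH 7.5, 10 mM Mg acetate, 0.01% Tween-20, 0.05% BSA; 6-point qHTS titration about 60 µM downward; luminescence read.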
NPC1 promoter act = activates the NPC1 promoter; Huh7 NPC1 promoter luciferase reporter, 24 h; Potency, µM (highest dose often 9.22 µM), for the others: at the top dose activation, usual class: activators; 320,000 compounds, 2.4% hits; AID 485313; further: % of control where 0% means no effect; nearly all actives have a fitted effect of over 60% in size
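Compounds in DMSO were transferred onto Huh7 NPC1-luciferase reporter cells pre-incubated 2 h; after 24 h at 37 °C, Amplite reagent was dispensed and luminescence recorded 10 min later.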
The depositor's hits bear a star; ? = inconclusive; nt = no result shown. In the library only some 7.5% were active in any assay of this set; here they are far more common. The call rests on the fitted dose curve; in most records, active means well fitted curve in the direction sought with a large enough effect; inconclusive means small, poorly fitted or top-dose-only effect, or another doubt; inactive means no such curve, though single readings can be large; an effect the other way counts as inactive or inconclusive. Potency means the concentration at half of the fitted maximal effect.

SMILES | KinaseGlo FLuc | SMN2 splice enh | ELG1 genotox | Rab9 promoter act | FLuc counter | NPC1 promoter act
CC1CCCN(C(=O)c2cc(F)c(F)cc2Cl)C1 (centres undefined) | 1% | ? | -1% | 0% | 3% | -3%
Cc1ccc(N=Nc2ccc(O)c3ncccc23)cc1C | -9% | nt | 10% | -9% | 11µM* | -18%
Cc1ccc(N(Cc2ccccc2)C(=O)c2cc(S(=O)(=O)N3CCOCC3)ccc2Cl)cc1 | nt | nt | ? | -4% | ? | -4%
CC(/C=C/c1ccc(N(C)C)cc1)=N\N=C1\NC(=O)CC(C(=O)Nc2ccccc2)S1 (centres undefined) | 1% | 16µM* | 8% | ? | 2.4µM* | ?
Cc1cc(C)c2nc(NNC(=O)c3cc(=O)c4ccccc4o3)sc2c1 | nt | nt | 3% | 15% | 13µM* | 1%
O=C(CSc1nnc(NC(=O)c2cccc(Cl)c2)s1)NCC1CCCO1 (centres undefined) | nt | nt | ? | 23% | 6.7µM* | 20%
CS(=O)(=O)Nc1cccc(C2=NN(C(=O)c3ccco3)C(c3ccco3)C2)c1 (centres undefined) | nt | nt | -5% | -2% | 17µM* | -15%
O=C(Nc1cc2c(cc1Br)OCCO2)c1cccs1 | 14% | 22µM* | 12µM* | 2.5µM* | 11µM* | 2.8µM*
COC(=O)Cc1cc(=O)[nH]c(Nc2nc3ccccc3o2)n1 | 4% | 24% | 8% | -4% | 17µM* | 5%
Cc1ccc(N=Cc2sccc2C)cc1C | -11% | 29% | 0% | 2% | 1.9µM* | 1%
O=C(/C=C/c1cccc(F)c1)Nc1nccs1 | -2% | 11µM* | ? | 1.8µM* | 9.5µM* | 2µM*
CC1CCCN(Cc2c(O)ccc3c2O/C(=C\c2ccco2)C3=O)C1 (centres undefined) | 2% | 8% | 0% | -5% | 1% | 2%
Cc1ccc(-c2nc(N/N=C/c3cccc([N+](=O)[O-])c3)c3ccccc3n2)cc1 | -5% | 5% | 0% | -3% | 0.54µM* | ?
CC1CCCC(C)N1CCCNC(=O)c1ccc2nc(N3CCOCC3)sc2c1 (centres undefined) | nt | nt | 10% | -1% | 6% | 0%
CC(=O)Nc1ccc(NC(=O)c2cc(-n3cnnc3)ccc2Cl)cc1 | 0% | -6% | -2% | 0% | 0% | -7%
O=C(COC(=O)CNC(=O)c1sc2ccccc2c1Cl)NC1CCS(=O)(=O)C1 (centres undefined) | nt | nt | -2% | 2% | 17µM* | -1%
Cc1ccc(Nc2nc3ccccc3[nH]2)nc1 | -1% | 11µM* | ? | 2.8µM* | 13µM* | 2.8µM*
O=C1Nc2c(c(=O)[nH]c(=O)n2-c2ccccc2)C1(NS(=O)(=O)c1ccc(Cl)cc1)C(F)(F)F (centres undefined) | nt | -4% | nt | nt | 3% | nt
Cc1c(C(=O)Nc2ccc(F)c(F)c2)oc2ccc(S(=O)(=O)N(C)C3CCCCC3)cc12 | nt | nt | nt | nt | -2% | nt
CN1CCN(c2ccc(NC(=O)COc3ccccc3Cl)cc2)CC1 | 2% | -15% | ? | -3% | ? | -1%
COCCNC(=O)Cc1c(C)c2c(cc(C)c3c(C(C)(C)C)coc32)oc1=O | nt | nt | 4% | -8% | 2.7µM* | -19%
Nc1cc(S(=O)(=O)N2CCOCC2)ccc1N1CCCCC1 | nt | nt | 1% | nt | nt | nt
Cc1ccc2nc(NC(=O)c3ccccc3F)sc2c1 | nt | nt | 0.65µM* | ? | 0.48µM* | 0.32µM*
COc1ccccc1Cn1ccn(Cc2ccc(C)cc2)c(=O)c1=O | nt | nt | nt | nt | -7% | nt
Cc1ccc(C)c(Cn2cnc3ccccc3c2=O)c1 | nt | -8% | nt | nt | -5% | nt
CCOC(=O)C1CCCN(C(=O)c2ccc(NC(=O)c3nsc4ccccc34)cc2)C1 (centres undefined) | nt | nt | nt | nt | 12µM* | nt
Clc1ccc(Nc2ccc(-n3ccnc3)nn2)cc1Cl | -5% | -2% | -1% | 4% | 27µM* | 1%
CCOc1ccccc1NC(=O)CSC1=Nc2ccccc2C2=NC(CC(=O)NC3CCCCC3)C(=O)N12 (centres undefined) | nt | 2% | nt | nt | -15% | nt

Screening data (PubChem)
